# PKD1 inh: blocks activity of human protein kinase D1 | AID 797 | Q15139 | actives 0.056% (n = 200,000) | PKD1 kinase fluorescence polarization assay | inhibition, % (concentration not given with the values); in the data active means inhibition above about 50%
# L929 necroptosis: blocks zVAD induced death of L929 cells; viability rescue, % at 10 µM; L929 zVAD necroptosis rescue, ATP luminescence, 24 h; with zVAD 60 µM; actives 0.38% (n = 220,000);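 active means activation, scaled between plate controls, above about 75%, limit read from the data; inactive means activation under that limit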;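 further: 0% = zVAD with DMSO and 100% = DMSO alone without zVAD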
# TNF death inh: blocks TNF-alpha induced death of Jurkat FADD-/- cells | activation (protection from cell death), % at 10 µM | Jurkat FADD-/- TNF necroptosis rescue, ATP luminescence, 24 h; 0 = TNF only, 100 = no-TNF cells | actives 0.068% (n = 220,000) | AID 463075;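 active means activation, meaning protection from cell death, of at least 50% relative to plate controls; inactive means activation below 50%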;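 further: necroptosis triggered by 40 ng/mL TNF-alpha added together with compound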
# DTT redox prof: compounds producing H2O2 with reducing agent – biochemical, NIH compound library profiling, artefact control for MLSCN library redox annotation, primary screen | DTT-dependent redox cycling H2O2, phenol red/HRP absorbance; 100% = 100 µM peroxide control, 0% = buffer | activation, % at 10 µM | actives 0.03% (n = 200,000) | AID 878;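 active means activation of at least 50% relative to the plate's high and low controls in the primary single-dose screen; inactive means activation below 50%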;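 further: compound incubated with DTT at 0.8 mM final as the reducing agent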
# WT yeast gro inh: growth inhibition of WT yeast, mitochondrial fusion screen; actives 2.1% (n = 190,000); mitochondrial fusion phenotypic screen, WT strain; inhibition, % at 10 µM; in the data active means inhibition above about 58%; tested in S. cerevisiae
# PERK inhibitor: human PERK inhibition, primary cell-based screen | Q9NZJ5 | inhibition, % at 5.6 µM | actives 0.17% (n = 220,000) | CHO PERK-DD fusion, SEAP luminescence translation reporter;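 active means inhibition above the mean inhibition of all tested compounds plus 3 SD, set separately per screening campaign, cut at about 2.9% in these data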;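 further: PERK kinase domain activated by AP20187 dimerizer at 100 nM; 0% = DMSO with dimerizer and 100% = rapamycin at 8.4 µM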
# Numbers without * were called inactive; . = no result given. Most compounds without a hit are left out; they make up all but 2.4% or so of the library.
SMILES,PKD1 inh,L929 necroptosis,TNF death inh,DTT redox prof,WT yeast gro inh,PERK inhibitor
COc1ccc(CNC(=S)NCc2ccc(OC)cc2)cc1,-9,0,0,-2,4,0
Nc1nnn(CC(=O)N/N=C/c2cccc(Cl)c2)n1,.,0,0,.,.,0
CC(C)CCSc1nc2[nH]ncc2c(=O)[nH]1,-7,3,1,1,3,0
C=CCN=C(C)C1=C(O)CCC1=O,3,0,-1,2,14,2.9*
Cc1ccc([N+](=O)[O-])cc1N=C(c1cccc([N+](=O)[O-])c1)N1CCOCC1,0,0,1,-5,-14,9.5*
Cc1cc(Br)cn2ccnc12,1,0,-1,-4,-5,3.0*
O=C(CN1C(=O)COc2ccccc21)N(Cc1cccnc1)Cc1cccc(F)c1,-6,0,-1,1,77*,-1
COc1ccc(NC(=S)NCCC(c2ccccc2)c2ccccc2)c(OC)c1,-9,1,-16,2,65*,1
Cc1c2c(nc3ccccc13)CCC(C(C)(C)C)C2 (stereo not drawn),-1,-1,0,-1,68*,0
N#CC(C#N)=C1C=CC=CN1/C(=C\c1ccco1)C(=O)c1ccccc1,12,0,7,0,-21,-1
COc1ccc(Br)cc1CN(C)CC(=O)Nc1ccccc1Cl,-5,1,-1,1,67*,0
CS(=O)(=O)Nc1cccc(C2=NN(C(=O)c3ccccc3Cl)C(c3ccccc3O)C2)c1 (stereo not drawn),6,0,-1,-1,-1,0
CCN(CC)c1nc(-c2ccccn2)nc(-c2ccccc2)c1C#N,-3,-1,0,-1,80*,1
O=C(Nc1cccc(S(=O)(=O)Nc2ccc(Cl)cc2)c1)c1ccc[n+]([O-])c1,.,1,1,.,.,0
C/C(=N\Nc1ccccn1)c1ccc(N2CCOCC2)cc1,-9,1,4,0,2,0
CCOC(=O)C1[C@H]2C(=O)N(CCCOC)C[C@]23C=C[C@H]1O3 (stereo partly drawn),-3,0,-1,-4,4,1
CCCC(c1nnnn1CCOC)N1CCN(c2nc3ccccc3s2)CC1 (stereo not drawn),-7,0,2,-1,7,0
COC(=O)c1cc(NC(=S)Nc2cc(Cl)cc(Cl)c2)cc(C(=O)OC)c1,10,.,-6,0,77*,0
COc1ccc(O)c(/C=N/Nc2nc3ccccc3[nH]2)c1,6,22,20,0,8,1
CCc1ccccc1N1CC23C=CC(O2)C(C(=O)OC)C3C1=O (stereo not drawn),8,-1,1,-1,17,1
CCOC(=O)c1[nH]c(C)c(C(=O)O)c1C,-4,1,-2,0,10,3.3*
CCCCN(C(=O)c1cccc2c(=O)c(C)c(-c3ccccc3)oc12)c1ccccc1,-6,-1,-1,0,78*,-1
COc1ccc(CN(C)C(c2ccccc2)c2nnnn2-c2ccccc2C)c(OC)c1C (stereo not drawn),2,0,-1,0,74*,-1
CCn1c(O)c(C2=c3ccccc3=NC2=O)c2cc(Br)ccc21,0,1,-3,0,72*,0
Cc1cccc(NC(=S)N=Nc2c(O)[nH]c3ccccc23)c1,-5,0,-6,0,59*,-2
SMILES,PKD1 inh,L929 necroptosis,TNF death inh,DTT redox prof,WT yeast gro inh,PERK inhibitor
COCCN1CC(=O)N(c2cccc(C)c2C)C(c2ccc(Cl)cc2)C1=O (stereo not drawn),-11,0,-3,2,-13,0
COCCN(CC(=O)NC1CCCCC1)C(=O)/C=C/C(=O)c1ccc(OC)cc1O,-7,1,-14,0,-5,0
CN(C)CCNC(=O)COc1ccc(C23CC4CC(CC(C4)C2)C3)cc1,-4,-1,-4,0,96*,0
O=C(Nc1cccc(Cl)c1)NC1CCCCC1,-2,4,8,2,25,2
O=C1N/C(=N\N=C\c2ccccn2)SC1Cc1cccc(SC(F)F)c1 (stereo not drawn),-2,82*,-15,-1,10,1
CCCCNC(=O)C1CCN(S(=O)(=O)c2cnc[nH]2)CC1,-1,1,1,0,71*,1
COc1ccccc1N(CC(O)COc1c(C)cc(C)cc1C)S(=O)(=O)c1ccccc1 (stereo not drawn),-6,1,1,0,61*,-1
Cc1ccc(/C=N/n2c(-c3ccco3)n[nH]c2=S)cc1,.,1,0,.,.,0
CC(Sc1nnc(Nc2ccccc2)s1)C(=O)Nc1nc(-c2ccccc2)cs1 (stereo not drawn),1,0,0,0,16,1
CN(C(=O)c1ccccc1Cl)C1CCCCC1,-13,0,-2,1,-22,2
Cc1ccc(-c2nnc3sc(C4COc5ccccc5O4)nn23)cc1 (stereo not drawn),-16,3,-1,-3,75*,1
CC(NC(=S)Nc1ccc(OC(F)F)c(Cl)c1)C(C)(C)C (stereo not drawn),-5,3,-3,-2,47,1
CCc1c(C)c(C#N)c2nc3ccccc3n2c1NCc1ccccn1,-2,2,1,-2,-21,0
C=CCN1C(=O)/C(=C2/Sc3ccc(OC)cc3N2C)SC1=Nc1cccc(O)c1,-2,-1,2,-1,5,-1
CC(NC(=O)c1ccc(Br)cc1)c1ccc2c(c1)CCCC2 (stereo not drawn),-3,10,3,1,63*,1
O=C(COC(=O)C1COc2ccccc2O1)NC(=O)Nc1ccc2c(c1)OCCO2 (stereo not drawn),-7,-1,0,0,99*,1
COc1cc2[nH]c(=O)n(CCC(=O)N3CC=C(c4ccccc4)CC3)c(=O)c2cc1OC,-2,1,0,0,30,0
N#C/C(=C\c1ccccc1[N+](=O)[O-])C(=O)NC1CCCCC1,1,1,-5,0,58*,1
O=C(N1CCOCC1)N1CCN(C(c2ccccc2)c2ccccc2)CC1,-7,0,-2,0,95*,0
CN1CCCN(S(=O)(=O)c2ccc(Cl)c(Cl)c2)CC1,-4,1,2,-2,-7,2
COc1ccc(OC)c(NC(=O)c2ccc(-c3cccs3)cc2)c1,-1,0,2,-1,46,0
Cc1c(CN(C)C)c2c(n1C)C(=O)c1ccc(Br)cc1-2,23,8,5,0,-3,-2
Cc1ccccc1C(=O)Nc1nnc(-c2ccncc2)o1,1,2,1,0,0,0
COc1cccc(Oc2cnc(N)nc2-c2ccc(OC)cc2O)c1,-9,2,-9,2,14,0
Cc1cccc(NC2=CC(=O)CC(C)(C)C2)c1C,1,6,-1,0,1,0
